Screen size: about 340,000 compounds; about 2,100 (0.62%) were called active.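 How the source made its calls: active means first-screen hits whose inhibition reached a set limit at any dose in the follow-up dose series; inconclusive means inhibition above the set first-screen limit but never retested; inactive means the rest.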 These entries were drawn from the full list. Results with a measured potency or affinity are listed apart.
Molecular target: Rac GTPase-activating protein 1 (Homo sapiens) (UniProt Q9H0H5)
Assay: blockers of MgcRacGAP-driven Rac1 GTP hydrolysis – biochemical, ADP Hunter fluorescence, primary and confirmatory, confirmation (AID 624330);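 further: fluorescence reports GDP produced by GAP-driven GTP hydrolysis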
Settings: MgcRacGAP-stimulated Rac1 GTP hydrolysis, at 30 µM, stronger effect = higher value, GST-tagged Rac1 F28L mutant substrate

Rac GTPase-activating protein 1 (Homo sapiens), sequence (Q9H0H5 whole entry, looked up): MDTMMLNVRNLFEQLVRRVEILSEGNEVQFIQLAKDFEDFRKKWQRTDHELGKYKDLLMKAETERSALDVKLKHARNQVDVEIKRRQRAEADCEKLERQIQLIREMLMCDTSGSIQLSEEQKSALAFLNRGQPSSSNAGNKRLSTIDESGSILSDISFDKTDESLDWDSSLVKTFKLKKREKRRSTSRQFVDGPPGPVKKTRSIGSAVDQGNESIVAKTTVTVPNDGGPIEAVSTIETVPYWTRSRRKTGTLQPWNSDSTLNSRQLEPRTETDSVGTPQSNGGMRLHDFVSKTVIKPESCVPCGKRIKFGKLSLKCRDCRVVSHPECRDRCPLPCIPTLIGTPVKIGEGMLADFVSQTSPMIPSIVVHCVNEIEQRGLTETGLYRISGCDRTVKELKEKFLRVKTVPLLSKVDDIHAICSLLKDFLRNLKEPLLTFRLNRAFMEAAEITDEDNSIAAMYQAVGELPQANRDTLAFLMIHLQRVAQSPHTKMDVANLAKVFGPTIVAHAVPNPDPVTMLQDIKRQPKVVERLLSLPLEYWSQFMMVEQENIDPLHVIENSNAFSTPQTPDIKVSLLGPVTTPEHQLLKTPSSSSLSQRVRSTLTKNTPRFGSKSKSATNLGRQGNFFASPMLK

inhibition, inactive:
CC(=O)c1cccc(NC(=O)Nc2c(C)nn(C)c2C)c1 6.89%, Nc1nc(-c2ccccc2)c(-c2ccccc2)s1 10.3%, Cc1ccc(-c2nc(N)sc2-c2ccccc2)cc1C 8.82%, O=S(=O)(NCCCN1CCOCC1)c1ccc(Cl)s1 1.35%, C/C(=C\C(=O)c1cccnc1)Nc1ccc(C(=O)O)cc1 -0.69%, COc1ccc(N/C(C)=C/C(=O)c2ccccc2)cc1 10.4%, C/C(=C\C(=O)c1ccccc1)Nc1ccc(Cl)c(Br)c1 6.98%, CC(=O)Nc1ccc(N/C(C)=C/C(=O)c2cccnc2)cc1 -2.43%, O=C(Nc1ccccc1O)c1ccc(C(=O)c2ccccc2)o1 3.33%, COc1ccc(NC(=O)c2ccc(C(=O)c3ccccc3)o2)cc1 1.49%, CCN(CC(=O)NCc1ccc(Cl)cc1)C(=O)Cc1ccc(OC)cc1 5.69%, Cc1cc(C(=O)Nc2ccccc2[N+](=O)[O-])cs1 0.21%, CCOc1ccc(NC(=O)CN(C)C(=O)c2ccc(N3CCCCCC3)c([N+](=O)[O-])c2)cc1OCC 3.24%, CCOC(=O)c1ccc2ncc(C(=O)OCC)c(NCCN(C)C)c2c1 -0.66%, CN(C)CCNc1ccc(-c2nn(C)c(=O)c3ccccc23)cc1[N+](=O)[O-] 3.29%, CCOC(=O)c1cnc2ccc(Cl)cc2c1NCCN(C)C 14.5%, CCN(CC)CCCNC(=O)c1cc(-c2ccc(O)cc2)on1 25.9%, CCN(CC)CCCNc1ncnc2ccccc12 8.44%, Cc1cc(NCCO)c2cc(O)ccc2n1 15%, COC(=O)c1ccccc1NC(=O)c1sc(Cl)nc1C 6.47%, O=C1C=CC(=O)C(CNc2ccc(C(=O)OCc3ccccc3)cc2)=C1 19.7%, Fc1ccc(-c2nnc(N3CCOCC3)c3ccccc23)cc1F 10.8%, COC(=O)C(Cc1ccccc1)NC(=O)CNS(=O)(=O)c1ccc(Br)cc1 (centres undefined) -0.24%, CCCCOc1cccc(C(=O)O)c1 4%, CC[N+](CC)(CC)CCOc1ccc(/C=C/c2ccccc2)cc1 9.54%, CCOc1ccc2c(c1)C(=O)c1cc(OCC(=O)O)ccc1-2 13.8%, Cc1cc(OCCCCOc2ccc(S(N)(=O)=O)c(C)c2)ccc1S(N)(=O)=O 6.93%, O=C(c1ccc(Cl)c(S(=O)(=O)N2CCCCCC2)c1)N1CCCC(C(F)(F)F)C1 (centres undefined) 1.91%, COc1cccc(C(=O)NC2CCCc3ccccc32)c1 (centres undefined) 11.4%, CSc1nsc2nc(=O)c(/C=C3\C=Nc4ccccc43)c(N)n12 1.86%, O=c1[nH]c(=S)[nH]c(O)c1/C=C1\C=Nc2ccccc21 -1.08%, Cn1c(O)c(/C=C2\C=Nc3ccccc32)sc1=Nc1ccc(C(=O)O)cc1 7.27%, Oc1nc(Nc2ccc(F)cc2)sc1/C=C1\C=Nc2ccccc21 10.4%, CC(=O)c1ccc(-n2c(CCC(=O)O)ccc2-c2ccc(Br)cc2)cc1 11.4%, CCCN(CC(=O)Nc1cccc(Br)c1)CC(=O)Nc1ccc(F)c(F)c1F 8.26%, CCc1ccccc1S(=O)(=O)Cc1ccc(C(=O)NCc2cccs2)o1 1.89%, O=C(CN(CC1CCCO1)C(=O)Cn1nnc(-c2ccc(F)cc2)n1)NC1CCCCC1 (centres undefined) 3.03%, Cc1cccc(C(C)Nc2ccc([N+](=O)[O-])cn2)c1 (centres undefined) 1.95%, COC(=O)c1ccc(/C=C/C(=O)c2ccc(OC)cc2)cc1 4.33%, COc1ccc(/C=C/C(=O)c2ccc(O)cc2)cc1 4.28%, CCn1cc(C(=O)N2CCN(c3ccc(OC)cc3)CC2)c2cc(OC)c(OC)cc2c1=O 18.7%, CC(C)c1nnc(NC(=O)c2cccc(-n3cnnn3)c2)s1 10.5%, Cc1ccc(C2=NN=C(NC(=O)CSc3nnc4c5ccccc5n(C)c4n3)SC2)cc1 28.8%, Cc1cc(C)nc(SCC(=O)NC2=NN=C(c3ccc(Br)cc3)CS2)n1 27.2%, COc1ccc2nc(/C(C#N)=C\c3ccc(Oc4ccc([N+](=O)[O-])cn4)cc3)[nH]c2c1 5.92%, Cc1cccc(N2C(=O)Cc3ccccc3C2=O)c1 8.26%, Cc1ccc(C(c2nnnn2C2CCCC2)N2CCN(c3nc4ccccc4s3)CC2)cc1 (centres undefined) 4.8%, Cc1ccc(OCC(=O)N/N=C\c2cccn2C)c([N+](=O)[O-])c1 1.92%, COc1ccc2nc3cc(Cl)ccc3c(Nc3cc(C(C)C)c(O)cc3C)c2c1 7.74%, COc1ccc(N2CCN(Cc3nc4cc(Cl)ccc4c(=O)[nH]3)CC2)cc1 15.2%, CCOc1ccc(N2C(=O)CC(Cc3cc(C)cc(C)c3)C2=O)cc1 (centres undefined) 7.28%, Cc1ccc(N=Nc2ccc(O)cc2)c(Br)c1 14.6%, Cc1ccc(N=C(N)N=C(N)N)cc1 16.3%, CC(=O)C1C(c2cccc(F)c2)c2c(n[nH]c2C)CC1(C)O (centres undefined) 9.67%, CCC(=O)N1N=C(c2cccc(NS(C)(=O)=O)c2)CC1c1cccs1 (centres undefined) 11.9%, COc1cc(NCc2ccccc2)c2ncn(Cc3ccccc3)c2c1 6.64%, CCn1cc(C(=O)Nc2ccc(NC(=O)c3ccco3)cc2)c(=O)c2ccc(C)nc21 0.62%, Cc1cc(C(=O)CN2C(=O)NC3(CCCCC3)C2=O)c(C)n1Cc1ccc2c(c1)OCO2 0.78%, Cc1[nH]n(-c2cccc([N+](=O)[O-])c2)c(=O)c1-c1ccccc1 8.04%, O=c1c(N=Nc2ccccc2)c[nH]n1-c1ccccc1 -5.5%, Nc1c(-c2cccc(Cl)c2)cnn1-c1ccccc1 20.3%, Nc1c(-c2ccccc2)cnn1-c1cccc([N+](=O)[O-])c1 5.5%, COc1c[nH]n(-c2ccccc2)c(=O)c1=O 5.24%, S=c1[nH]cc(-c2ccccc2)n1-c1cccc(Cl)c1 6.88%
